Compounds without any hit were thinned out: in the full panel of roughly 83,000, 20% have a hit.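 Testing used 96-well plates and a 48-hour single-concentration exposure. Example: -40 means 40% of the starting cells died.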 Values without a mark were called inactive. Rule for the calls: active = growth percent below 10; inactive = the rest.

In this assay the test system is UO-31 renal. Kind of assay: NCI-60 one-dose screen, 48 h (100 = growth as untreated, 0 = no growth, -100 = all killed). As to conditions: 10 µM unless noted.
On to `COc1ccc(-c2nc(N)n(C(=S)Nc3ccccc3)n2)cc1`, for which the growth is 74.2%. The figure for `Cc1sc(NC(=O)c2ccc(C(C)(C)C)cc2)c(C(=O)O)c1C` is 89.9%; for `C#CCCCCCCC[C@@H]1OC(=O)[C@H]([C@@H](C)CC)NC(=O)[C@H]([C@@H](C)CC)NC(=O)CC(=O)[C@@H]1C` it is 67.3%.

For `CCOC1=C(Cl)C(=O)C(OCC)=C(Cl)C1=O`, the growth was 83.8%. With `Cc1ccc(CC(=O)O)c(C)c1` the figure was 91.4%. The figure for `O=C1C(=O)c2ccccc2C(O)=C1CCCc1ccc(Oc2ccccc2)cc1` is 43.5%. With `CCOc1ccc2nc3ccc(Cl)cc3nc2c1` the figure was 74.9%.

With `COC(=O)/C(Br)=C/c1c[nH]c2ccc(Br)cc12`, the growth was 46.7%. With `CC(=O)c1ccc2c(c1)c1ccccc1n2C` the figure was 60.8%; with `Cc1ccc([C@@H]2C[C@H](O)Cc3ccccc3N2)s1`, 94.5%. With `COC(=O)/C=C/c1cc(O)c2oc(-c3ccc(O)c(O)c3)c(C(=O)OC)c2c1` the figure was 22.6%. With `CCc1c(C)c2ccc(OCC(=O)N=Nc3c(O)[nH]c4ccccc34)c(C)c2oc1=O` the figure was 64.8%. In the case of `CC1=C(C)C[C@]2(C(=O)O[C@H]3CCCC[C@@H]32)[S@](=O)C1`, the growth is 91.2%.

In the case of `CCOC(=O)C1=NN(c2ccccc2)C2=NC(=O)/C(=C\c3cn(-c4ccccc4)nc3-c3cc4ccccc4o3)C(=O)N12`, the growth is 68.5%.

Take `COc1cc2c(/C=C3\C(=O)Nc4ccc(Br)cc43)c(Cl)n(C)c2cc1C`: the growth is 31.6%.

The values above are taken from PubChem BioAssay (NCI).
